Screens from PubChem BioAssay.
DRD3 antagonist: D3 dopamine receptor (human) antagonism; P35462; D3R cells, DiscoveRx beta-arrestin luminescence, antagonist mode; active compounds read low; max response, negative = inhibition, %; actives 2.5% (n = 360,000); AID 652054; in the data active means max response below about -50%; inconclusive means no clear call, values can overlap the other calls; further: on the % scale 0 is the no-effect control and ±100 the full control effect
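Cells expressing the human receptor were seeded at 1500 cells/well, incubated overnight at 37 degrees C in 5% CO2, then exposed to library compounds with dopamine controls for 90 minutes at 37 degrees C before luminescent detection.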
HEK293 tox: cytotoxicity in counter-screen for GLP-1R inverse agonists | AID 624418 | actives 0.13% (n = 410,000) | HEK293 cAMP-luciferase reporter cells, luminescence, 24 h | Potency, µM (highest dose often 38.3 µM), inactives show at the highest dose activity change, negative = inhibition, hits mostly inhibitors;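 further: loss of luciferase light is scored as toxicity; potency means the concentration at half of the fitted maximal effect; on the % scale 0 is the no-effect control and ±100 the full control effect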
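A 23 nL compound transfer followed 12 hours of cell culture at 37 deg C; exposure then lasted 24 hr. Luciferase assay detection reagent was dispensed and plates read for luminescence after a 12 min room-temperature wait.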
D3 ag: D3 dopamine receptor (human) agonism; D3R DiscoveRx beta-arrestin cells, luminescence, 90 min; max activation, %; actives 0.58% (n = 410,000); AID 652048; in the data active means max activation above about 30%; further: 0% is about no effect
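Agonist-mode cell screen: cells plated at 1500/well and incubated overnight at 37 °C, then exposed to library compounds for 90 min at 37 °C. Detection reagent was added for 30–60 min at room temperature, and luminescence was read.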
ClpP mod: qHTS Assay for Activators of ClpP. ATP-dependent Clp protease proteolytic subunit (Bacillus subtilis (strain 168)), P80244. purified B. subtilis ClpP, FRET peptide cleavage, 20 min. Potency, µM (series often up to 57.5 µM), for the others: top-dose activity change, negative = active. actives 1.9% (n = 340,000). AID 651965, 2013; active means well fitted falling curve with a large enough effect; inconclusive means small, poorly fitted or top-dose-only effect; inactive means no such curve, though single readings can be large or run the other way; further: potency means the concentration at half of the fitted maximal effect; the source files actives as falling curves though it sought activators and does not explain the sign; nearly all actives have a fitted effect of over 65% in size
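Purified B. subtilis ClpP, 10 microg/mL final in Tris/HCl pH8 with KCl, BSA, glycerol and Tween-20, cleaved an Abz/nitrotyrosine-quenched decapeptide. Fluorescence (ex 320, em 430) was read at 0 and 20 min at room temperature. Delta was normalized to 5.8 microM ADEP and DMSO/no-enzyme controls.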
GLP1R inv ag: inverse agonists of human GLP-1 receptor | P43220 | HEK293 GLP-1R CRE-luciferase, luminescence, 24 h; GLP-1R form is constitutively active | Potency, µM (titrated, usually from 38.3 µM), without a hit: at the top dose activity change, negative = inhibition, most hits filed as inhibitors | actives 1.6% (n = 410,000); further: potency means the concentration at half of the fitted maximal effect; on the % scale 0 is the no-effect control and ±100 the full control effect; nearly all actives have a fitted effect of over 55% in size
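qHTS in 1536-well format: reporter HEK293 cells expressing constitutive GLP-1R activity in DMEM + 10% Nu serum, 24 hr with compounds at 37 deg C, luminescence read after 12 min with detection reagent.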
GLP1R ag: activates the human GLP-1 receptor | actives 0.007% (n = 380,000) | Potency, µM (highest dose often 45.6 µM), for the others: at the highest dose activation, actives largely listed as activators | HEK293 GLP-1R CRE-luciferase, luminescence, 4-6 h; cells express a hypersensitive GLP-1R form | P43220 | AID 624172; further: potency means the concentration at half of the fitted maximal effect; % of control where 0% means no effect
* = called active by the depositor; ? = inconclusive; . = not tested or not shown; [ ] = another dose, or the depositor's remark. Most compounds without a hit are left out; they make up all but 5.7% or so of the library. Unless noted, the call rests on the fitted dose curve; in most records, active means well fitted curve in the direction sought with a large enough effect; inconclusive means small, poorly fitted or top-dose-only effect, or another doubt; inactive means no such curve, though single readings can be large; an effect the other way counts as inactive or inconclusive.

SMILES | DRD3 antagonist | HEK293 tox | D3 ag | ClpP mod | GLP1R inv ag | GLP1R ag
CCCCCCSc1cc(-c2nc3cnccn3c2NCc2ccccc2)ccc1OC | 130.8 | 37.4% | 51.5* | ? | ? | -2.9%
Cc1cc(C)c2c(N)c(C(=O)Nc3ccccc3Br)sc2n1 | 8.9 | 12.3% | 10.8 | 4.3% | 18.8% | 16.5%
CC1CCCN(C(=O)CN2CCC(c3nc4ccc(Cl)cc4[nH]3)CC2)C1 (stereo unspecified) | -3.3 | -15.6% | 1.1 | 0.4% | ? | 2.8%
O=C(NCCO)N1c2ccccc2Sc2ccccc21 | 4.7 | 8.5% | 2.9 | -2.7% | 15.2% | 1.1%
CCOc1ccc2nc(N3CCCC(C(=O)NCCc4ccc(OC)cc4OC)C3)sc2c1 (stereo unspecified) | . | -18.6% | 8.5 | 2.3% | ? | .
COC(=O)c1c(-c2cc(OC)cc(OC)c2)sc2ccc(OC)cc12 | 9.6 | -8.8% | 62.3* | ? | ? | ?
C=CCc1ccc(OCCOCCOc2ccc(C)cc2[N+](=O)[O-])c(OC)c1 | 19.2 | 0.4% | 6.1 | -1.1% | ? | 20.1%
Cc1ccn2c(CC(C)(C)C)c(-c3ccc(F)cc3)nc2c1 | 19.2 | -10.7% | -2.1 | -17.5% | 7.08µM* | -3.9%
COc1cc(OC)c(NC(=O)N2CCOCC2)cc1Cl | 0.0 | 0.5% | 1.3 | 28.2µM* | 12.2% | -2.0%
CNc1oc(Cc2ccccc2)nc1S(=O)(=O)c1ccccc1 | -89.5* | 8.1% | 4.5 | -1.9% | 2.6% | -7.4%
O=C(NCc1ccccc1)C(c1ccco1)N1CCN(c2ccccc2F)CC1 (stereo unspecified) | 13.5 | 2.9% | 0.2 | -2.4% | ? | .
COC(=O)[C@]12CCCCC=C1N(Cc1ccccc1)C(=O)[C@H](CC(=O)NCC13CC4CC(CC(C4)C1)C3)C2 | -11.5 | -23.1% | -4.6 | 2.0% | 10µM* | -2.0%
C[C@@H]1[C@H](O)[C@@H](C)/C=C/C=C/C=C/C=C/C=C/C=C/C=C/[C@H](O[C@@H]2O[C@H](C)[C@@H](O)[C@H](N)[C@@H]2O)C[C@@H]2O[C@](O)(C[C@@H](O)C[C@@H](O)[C@H](O)CC[C@@H](O)C[C@@H](O)CC(=O)O[C@H]1C)C[C@H](O)[C@H]2C(=O)O | . | . | . | . | . | 9.1%
COc1ccccc1NS(=O)(=O)c1cccc(C(=O)N(C)Cc2cccs2)c1 | -13.2 | -1.8% | -3.1 | 1.5% | -30.6% | -0.5%
COc1ccc(-c2cc(-c3ccccc3)nc(SCC(=O)Nc3ncc(C)s3)c2C#N)cc1 | -55.9* | 51.2% | -46.3 | ? | ? | -2.8%
N=c1n(CCN2CCCCC2)c2ccccc2n1CC(=O)c1cccs1 | -63.1* | -25.4% | -37.9 | . | 5.62µM* | 2.5%
Cc1cccc(NS(=O)(=O)c2ccc(NC(=O)CN(c3cc([N+](=O)[O-])ccc3C)S(C)(=O)=O)cc2)c1 | -23.6 | ? | -19.9 | -1.7% | ? | -28.6%
CCN(CC)S(=O)(=O)c1ccc(C)c(NC(=S)NNC(=O)C2CC2)c1 | -1.3 | -2.2% | 2.8 | 25.1µM* | 7.3% | -0.7%
O=C(COc1ccc(F)cc1)Nc1cc(S(=O)(=O)N2CCCCC2)ccc1N1CCCCC1 | -3.2 | -10.5% | -11.0 | 15.8µM* | ? | -1.4%
O=C(CCN=C1NS(=O)(=O)c2ccccc21)OCc1nnc(-c2ccc([N+](=O)[O-])cc2)o1 | 0.9 | 20.3% | 3.5 | 28.2µM* | 22.2% | -0.2%
O=C(Nc1ccc(F)cc1)[C@H](Cc1ccccc1)N1Cc2ccccc2C1=O | . | 5.2% | -1.3 | -0.5% | ? | -0.9%
Cc1ccc(NC(=O)CN2CCCC2c2cccs2)cc1S(=O)(=O)N1CCCCC1 (stereo unspecified) | 0.6 | 0.5% | -3.3 | -3.2% | 4.47µM* | 7.1%
Cc1cccc(CC(=O)N2CC(=O)Nc3ccc(C)cc3C2c2ccc(F)cc2)c1 (stereo unspecified) | . | 0.2% | 9.3 | -2.1% | ? | .
CCOC(=O)C1(CCCc2ccccc2)CCN(Cc2cnn(C)c2)CC1 | -17.3 | 2.8% | -19.0 | . | ? | 13.5%
Cc1ccccc1C(=O)NCC(=O)OCC(=O)NC(C)C1CC2CCC1C2 (stereo unspecified) | -5.0 | 2.7% | 0.1 | 1.0% | 27.5% | -2.0%
SMILES | DRD3 antagonist | HEK293 tox | D3 ag | ClpP mod | GLP1R inv ag | GLP1R ag
O=C(CCNS(=O)(=O)c1ccccc1C(F)(F)F)NCCCSc1ccccc1 | -1.8 | 2.1% | 0.2 | -6.3% | 12.6µM* | 9.6%
O=C(Nc1nc(-c2cccs2)cs1)c1cccc(S(=O)(=O)N2CCCCC2)c1 | -68.6* | -2.4% | -7.5 | ? | ? | -18.4%
COCCNCc1ccc(Cl)cc1Cl | 2.1 | 5.5% | -6.3 | -2.8% | 12.7% | -6.9%
Cc1ccc(-n2c3c(cc(C(=O)Nc4cccc(Cl)c4)c2=O)C(=O)CC(C)(C)C3)cc1 | . | -1.0% | -15.9 | 1.0% | 5.6% | .
Nn1c(SCC(=O)Nc2ccc3c(c2)OCO3)nnc1-c1ccccc1 | -23.1 | 8.3% | 2.3 | -1.0% | -2.3% | 4.9%
Cc1noc2ncnc(Nc3ccc(F)cc3)c12 | . | 15.0% | 8.6 | -3.5% | 8.4% | .
CCN(CC(=O)NCc1cccs1)C(=O)c1ccc(S(=O)(=O)N(C)C)cc1 | -1.7 | 5.5% | -4.5 | . | 14.2% | 6.1%
CN(C)CCn1c2c(c(SCC(=O)Nc3cccc(C(F)(F)F)c3)nc1=O)CCCC2 | 9.0 | -6.7% | 10.7 | -5.9% | 10µM* | 7.4%
CC(=NCCc1c(C)[nH]c2ccc(C)cc12)C1=C(O)CC(c2ccccc2)CC1=O (stereo unspecified) | -22.5 | ? | -7.7 | 1.6% | 3.55µM* | 5.0%
O=NN(CCCl)C(=O)NC1CCCCC1 | . | . | 11.9 | . | . | -0.9%
O=C(/C=C/c1ccccc1)N1CCN(CCN2C(=O)c3cccc4cccc(c34)C2=O)CC1 | -95.9* | 2.8% | -16.2 | -2.9% | 4.6% | -0.3%
O=S(=O)(c1ccc(Cl)cc1)c1nc(-c2cccs2)oc1N1CCCCC1 | . | 15.1% | -12.2 | -13.8% | 5.9% | .
C=CCOc1c(CNc2cccc(C(=O)O)c2)cccc1OC | -13.9 | -16.4% | -17.0 | 25.1µM* | 15.2% | -29.1%
Cc1ccc2c(CNCCc3ccccc3)c(C(=O)O)n(Cc3ccccc3C)c2c1 | . | -0.2% | 6.7 | -18.1% | -6.8% | .
Cc1ccc(CCNC(=O)Cn2ncc3c([nH]c4ccc(C)cc43)c2=O)cc1 | . | 1.9% | -6.9 | -21.3% | -3.3% | .
CC(C)(C)OC(=O)CNC(=O)c1[nH]cnc1C(=O)NCCCCCNC(=O)OC(C)(C)C | 74.0 | -12.2% | 54.7* | 1.1% | ? | -0.2%
CCOc1ccccc1CN1CCN(Cc2[nH]c3ccccc3c2C)CC1CCO (stereo unspecified) | -53.3* | -23.8% | -4.2 | -18.3% | ? | 2.5%
COc1ccc(-c2noc(-c3cccs3)n2)cc1OC | -2.3 | ? | 10.3 | . | 10.4% | 25.7%
